Experimental data reported in PubChem BioAssay AID651699 (Sanford-Burnham Center for Chemical Genomics, 2012).
Screen size: about 360,000 compounds; about 2,100 (0.58%) were called active. The full list was thinned out, with actives kept by preference. Unmarked numbers belong to inactive results. Cut-off read from the data, not from the text of the source: active = inhibition above about 36%; inactive = the rest.

target: NEDD8-conjugating enzyme Ubc12 (Homo sapiens) + NEDD8-activating enzyme E1 regulatory subunit (Homo sapiens) (UniProt P61081+Q13564); experiment: inhibitors of cullin neddylation, primary screen, biochemical, TR-FRET, uHTS, NAE and Ubc12 (AID 651699); conditions: at 25 µM, hits give high values
Sequence (P61081 whole entry, looked up): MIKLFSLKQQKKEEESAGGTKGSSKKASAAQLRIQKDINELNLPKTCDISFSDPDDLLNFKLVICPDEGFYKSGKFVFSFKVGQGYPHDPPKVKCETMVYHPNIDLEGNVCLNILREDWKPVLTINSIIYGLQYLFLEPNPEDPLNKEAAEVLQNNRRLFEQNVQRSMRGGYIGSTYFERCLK
Sequence (Q13564 whole entry, looked up): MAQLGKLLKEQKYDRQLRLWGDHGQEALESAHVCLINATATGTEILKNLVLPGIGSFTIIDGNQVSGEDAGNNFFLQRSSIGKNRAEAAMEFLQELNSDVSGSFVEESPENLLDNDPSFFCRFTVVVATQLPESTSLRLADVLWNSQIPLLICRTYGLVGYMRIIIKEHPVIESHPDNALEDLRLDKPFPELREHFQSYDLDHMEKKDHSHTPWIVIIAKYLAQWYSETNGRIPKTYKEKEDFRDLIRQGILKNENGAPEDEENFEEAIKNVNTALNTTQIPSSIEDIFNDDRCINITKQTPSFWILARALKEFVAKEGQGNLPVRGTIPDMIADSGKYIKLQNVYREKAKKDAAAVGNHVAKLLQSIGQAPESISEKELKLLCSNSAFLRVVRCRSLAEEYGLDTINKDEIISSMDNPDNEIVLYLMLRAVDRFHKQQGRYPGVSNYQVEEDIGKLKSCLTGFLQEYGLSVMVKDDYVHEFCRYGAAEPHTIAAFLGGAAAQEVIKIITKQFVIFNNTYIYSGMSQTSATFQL

Row | Structure (SMILES) | inhibition
1 | Cc1ccc(O)c(NC(=O)c2cc(-c3ccco3)on2)c1 | 5.21%
2 | CCN(c1ccccc1)S(=O)(=O)c1ccc(OCC(=O)N2CCCC2)cc1 | -24.7%
3 | NS(=O)(=O)c1ccc2nc(NC(=O)CS(=O)(=O)c3ccc(F)cc3)sc2c1 | 1.17%
4 | COc1ccc(Nc2ncc(C(=O)N3CCN(c4ccccc4OC)CC3)c3ccccc23)cc1 | 48.4% (active)
5 | COC(=O)c1cc2c(N)c(C(=O)c3ccc(Cl)cc3)sc2nc1C(OC)OC | 12.2%
6 | Cc1ccc(-c2cc(C(=O)N/N=C/C=C/c3ccccc3)n[nH]2)o1 | -6.17%
7 | O=C1c2ccccc2S(=O)(=O)c2cc(N3CCN(c4ccccn4)CC3)ccc21 | -31.5%
8 | CC(C)(C)OC(=O)C[C@@H]1C/C=C\C[C@@H](CC(=O)N[C@H](CO)Cc2ccccc2)C(=O)NCCOC1=O | -4.28%
9 | CCOc1cc(/C=N/Nc2cc(C)nc3ccc(C)cc23)ccc1O | 39.9% (active)
10 | COc1ccc2c(c1)C(C)=CC(C)(C)N2C(=O)CNCc1ccc2c(c1)OCO2 | -2.09%
11 | O=[N+]([O-])c1ccc2c(c1)C(O)n1nc(-c3ccccc3)nc1S2 (configuration not stated) | -7.67%
12 | COc1cc(NS(=O)(=O)c2ccc3ccccc3c2)c2ncccc2c1 | 50.3% (active)
13 | NC(=O)Cn1cc(/C=N\NS(=O)(=O)c2ccccc2)c2ccccc21 | -17.8%
14 | CC(C)OC(=O)c1ccc(COc2ccc3ccc(=O)oc3c2)o1 | 32.9%
15 | CC1(C)C2CC=C(/C=N/NC(=O)C3CC3)C1C2 (configuration not stated) | -0.11%
16 | O=Cc1c(Nc2ccccc2Cl)nc2ccccn2c1=O | -6.5%

Row | Structure (SMILES) | inhibition
17 | COc1cc(C2/C(=C(\O)c3ccc4c(c3)CC(C)O4)C(=O)C(=O)N2c2nnc(C)s2)cc(OC)c1OC (configuration not stated) | -20.5%
18 | N#Cc1ccc(/C=C2\CCn3c2nc2cc(C(=O)O)ccc2c3=O)cc1 | 63.7% (active)
19 | Cc1ccc(S(=O)(=O)NNC(=O)Nc2cccc3ccccc23)cc1 | -0.11%
20 | O=C(CCN1C(=O)C2C3CCC(C3)C2C1=O)Nc1ccc(Cl)cc1Cl (configuration not stated) | 5.46%
21 | Cc1c(C2=CCN(S(=O)(=O)c3ccc(Cl)cc3)CC2)c2ccccc2n1C | -207%
22 | O=C(CNC(=O)c1ccc(Br)o1)NCC1CCCO1 (configuration not stated) | 10.6%
23 | Cc1c(Cl)cccc1NC(=O)[C@@]1(CC(=O)O)CC(/C=C/c2ccccc2)=NO1 | -0.33%
24 | CC(=O)NC1CCN(CC(=O)Nc2nccs2)CC1 | -3.21%
25 | COc1cccc2cc(/C(C)=N/NC(=O)c3ccco3)oc12 | -10.7%
26 | COCCn1c(C)cc(C(=O)CSc2nnc(C3CC3)n2C2CC2)c1C | 2.64%
27 | O=C(CCc1nnc(Cc2ccc3c(c2)OCO3)o1)NCCc1ccccc1Cl | -1.6%
28 | C[N+](C)(C)CCNC(=O)c1c[nH]c2ccccc12 | 16.8%
29 | COCC(=O)N(C)[C@H]1C[C@H]2c3cc(Oc4ccccc4C)ccc3CCN2C(=O)[C@H]1[C@H](C)O | 2.1%
30 | CC(CCO)Nc1nc2c([nH]1)c(=O)n(C)c(=O)n2C (configuration not stated) | 10.7%
31 | CCOc1ccc2nc(NCCNC(=O)C(C)(C)C)c(C)cc2c1 | 42.5% (active)
32 | CC(C)C1N=C2c3ccccc3N=C(SCC(=O)c3ccc(O)c(O)c3)N2C1=O (configuration not stated) | -18.8%
